# More than one record can exist for a structure, and the calls need not agree. Activity calls are given as the source filed them. The calls were made as follows: active = hit-call score of the fitted dose curve at least 0.9, where 1 is the maximum; inactive = score below 0.9.
# What was measured:
# [1] = read-out: TIMP metallopeptidase inhibitor 2 (TIMP2), TIMP2 (gene 7077); test: BSK_KF3CT_TIMP2: BioMAP Diversity Plus: KF3CT Assay for TIMP metallopeptidase inhibitor 2 (TIMP2) Biomarker Activity (AID 2283071); details: primary human keratinocytes with fibroblasts; actives raise or lower the signal
# Summary of the method: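 Co-culture of human primary keratinocytes and foreskin fibroblasts, measured 24 h after chemical dosing. TIMP-2 quantified by ELISA and fitted in both directions relative to DMSO. Cytotoxicity checked in parallel cultures by SRB total-protein staining.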
# [2] = read-out: C-C motif chemokine 2 (Homo sapiens) (UniProt P13500); test: BSK_KF3CT_MCP1: BioMAP Diversity Plus: KF3CT Assay for Monocyte Chemoattractant Protein 1 (MCP1/CCL2) Biomarker Activity (AID 2283073); details: primary human keratinocytes with fibroblasts; actives raise or lower the signal
# Summary of the method: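 ELISA read-out of MCP-1, 24 h post-dose, in primary human skin keratinocytes co-cultured with fibroblasts. Parallel SRB staining monitors cytotoxicity; changes fitted both directions relative to DMSO.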
# [3] = read-out: Matrix Metallopeptidase 9 (MMP9), MMP9 (gene 4318); test: BSK_KF3CT_MMP9: BioMAP Diversity Plus: KF3CT Assay for Matrix Metallopeptidase 9 (MMP9) Biomarker Activity (AID 2283074); details: primary human keratinocytes with fibroblasts; actives raise or lower the signal;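 as to AC50: MMP9 protein level quantified by ELISA in the co-culture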
# Summary of the method: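 Human keratinocyte and foreskin fibroblast co-culture exposed to chemicals for 24 h; MMP9 biomarker measured by ELISA, bidirectional fitting relative to DMSO; cytotoxicity tracked by SRB total protein staining in parallel cultures.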
# [4] = read-out: urokinase plasminogen activator (uPA), PLAU (gene 5328); test: BSK_KF3CT_uPA: BioMAP Diversity Plus: KF3CT Assay for urokinase plasminogen activator (uPA) Biomarker Activity (AID 2283075); details: primary human keratinocytes with fibroblasts; actives raise or lower the signal
# Summary of the method: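 Primary human keratinocyte/foreskin fibroblast co-culture exposed to chemical; uPA measured by ELISA at 24 h. Bidirectional fit versus DMSO, with parallel SRB total-protein staining for cytotoxicity.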
# CD40, CD40 (gene 958) = test: BSK_LPS_CD40: BioMAP Diversity Plus: LPS Assay for CD40 Biomarker Activity (AID 2283076); details: primary human HUVEC with PBMC; actives raise or lower the signal
# Summary of the method: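 In the LPS system of human endothelial cells with peripheral blood mononuclear cells, CD40 levels were read by ELISA 24 h post-treatment. Signal changes in either direction were fitted against the DMSO baseline, with parallel SRB protein staining.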
# [5] = read-out: E-selectin (Homo sapiens) (UniProt P16581); test: BSK_LPS_Eselectin: BioMAP Diversity Plus: LPS Assay for Eselectin Biomarker Activity (AID 2283077); details: primary human HUVEC with PBMC; actives raise or lower the signal
# Summary of the method: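 E-selectin ELISA on LPS-stimulated endothelial cell/PBMC co-cultures, read 24 h post-treatment; gains and losses fitted against DMSO. Parallel SRB staining (0.1% SRB after 10% TCA fixation, 560 nm) flags overt cytotoxicity.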
# [6] = read-out: Interleukin-8 (IL8), CXCL8 (gene 3576); test: BSK_LPS_IL8: BioMAP Diversity Plus: LPS Assay for Interleukin-8 (IL8) Biomarker Activity (AID 2283078); details: primary human HUVEC with PBMC; actives raise or lower the signal
# Summary of the method: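 ELISA read-out of IL-8 after 24 h chemical treatment of LPS-activated endothelial/PBMC human primary co-cultures. Changes either up or down relative to DMSO; overt cytotoxicity checked by sulforhodamine B staining in parallel wells.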
# [7] = BSK_LPS_SRB: Viability Assessment in the BioMAP Diversity Plus: LPS Assay (AID 2283079); details: primary human HUVEC with PBMC;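 also: total protein by sulforhodamine B absorbance as a cytotoxicity measure; measured one day after compound addition; fitted in both directions against DMSO so loss or gain of signal counts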
# Summary of the method: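 SRB viability endpoint: cells fixed with 10% TCA, stained with 0.1% SRB, read at 560 nm, 24 h post-dose. HUVEC/PBMC co-culture; signal change in either direction scored relative to DMSO.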
# [8] = read-out: Interleukin-1 alpha (IL1a), IL1A (gene 3552); test: BSK_LPS_IL1a: BioMAP Diversity Plus: LPS Assay for Interleukin-1 alpha (IL1a) Biomarker Activity (AID 2283080); details: primary human HUVEC with PBMC; actives raise or lower the signal
# Summary of the method: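 Readout is IL-1a level by ELISA, 24 h post-dose, fitted as gain or loss relative to DMSO. System: LPS-activated human primary co-culture of vascular endothelium and peripheral blood mononuclear cells, with parallel SRB total-protein cytotoxicity.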
# [9] = read-out: Transforming growth factor beta 1 (TGFb1), TGFB1 (gene 7040); test: BSK_KF3CT_TGFb1: BioMAP Diversity Plus: KF3CT Assay for Transforming growth factor beta 1 (TGFb1) Biomarker Activity (AID 2283072); details: primary human keratinocytes with fibroblasts; actives raise or lower the signal
# Summary of the method: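 Human keratinocyte/foreskin fibroblast co-culture; TGF-b1 measured by ELISA 24 h after dosing, fitted bidirectionally versus DMSO. Cytotoxicity checked in parallel cultures by total protein (SRB staining, 560 nm).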
# Sequence of E-selectin (Homo sapiens) (P16581 whole entry, looked up): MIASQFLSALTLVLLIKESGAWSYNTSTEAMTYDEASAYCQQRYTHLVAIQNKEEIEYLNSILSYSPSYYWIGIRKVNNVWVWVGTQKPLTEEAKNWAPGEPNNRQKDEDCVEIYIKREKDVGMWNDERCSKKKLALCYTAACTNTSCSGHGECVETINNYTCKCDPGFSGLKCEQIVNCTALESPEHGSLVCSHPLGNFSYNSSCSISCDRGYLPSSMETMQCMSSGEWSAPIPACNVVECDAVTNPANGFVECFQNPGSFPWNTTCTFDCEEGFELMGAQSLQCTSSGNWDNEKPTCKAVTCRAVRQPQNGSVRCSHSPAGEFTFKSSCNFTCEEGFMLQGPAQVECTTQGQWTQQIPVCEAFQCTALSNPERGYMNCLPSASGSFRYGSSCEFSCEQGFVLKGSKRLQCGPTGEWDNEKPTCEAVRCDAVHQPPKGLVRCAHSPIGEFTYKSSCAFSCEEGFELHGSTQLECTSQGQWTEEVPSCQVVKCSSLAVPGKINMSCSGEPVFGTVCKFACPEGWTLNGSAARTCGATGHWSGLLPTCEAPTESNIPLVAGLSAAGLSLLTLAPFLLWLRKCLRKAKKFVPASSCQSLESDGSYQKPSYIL
SMILES,outcome [1],outcome [2],outcome [3],outcome [4],"outcome (CD40, CD40 (gene 958))",outcome [5],outcome [6],outcome [7],outcome [8],outcome [9],AC50 [3],AC50 [5],AC50 [6],AC50 [8],AC50 [1],AC50 [2],AC50 [4],"AC50 (CD40, CD40 (gene 958))",AC50 [7]
O=C(Cl)C(F)(F)C(F)(F)C(F)(F)C(=O)Cl,inactive,inactive,inactive,inactive,inactive,inactive,inactive,inactive,inactive,,,,,,,,,,
OCc1c[nH]c2ccccc12,inactive,inactive,,inactive,inactive,inactive,inactive,inactive,inactive,inactive,20 µM (active),,,,,,,,
CC(C)c1nnc2ccc(-c3ocnc3-c3cc(F)ccc3F)cn12,inactive,inactive,inactive,inactive,inactive,,,inactive,,inactive,,0.248 µM (active),0.148 µM (active),0.148 µM (active),,,,,
OC(Cn1cncn1)(Cn1cncn1)c1ccc(F)cc1F,inactive,inactive,inactive,inactive,inactive,inactive,inactive,inactive,inactive,inactive,,,,,,,,,
OCCNCCO,inactive,inactive,inactive,inactive,inactive,inactive,inactive,inactive,inactive,inactive,,,,,,,,,
NC(N)=O,inactive,inactive,inactive,,inactive,inactive,inactive,inactive,inactive,inactive,,,,,,,,,
CC(=O)c1ccccc1,inactive,inactive,inactive,inactive,inactive,inactive,inactive,inactive,inactive,inactive,,,,,,,,,
CCCCCCCC1CCC(=O)O1 (configuration not stated),inactive,inactive,inactive,inactive,inactive,inactive,inactive,inactive,inactive,inactive,,,,,,,,,
NCC(F)(F)C(F)(F)C(F)(F)C(F)(F)F,inactive,inactive,inactive,inactive,inactive,inactive,inactive,inactive,inactive,,,,,,,,,,
OC(O)(C(F)C(O)(O)C(F)(F)F)C(F)(F)F,inactive,inactive,inactive,inactive,inactive,inactive,inactive,inactive,inactive,,,,,,,,,,
CCN(CC)C(=S)SSC(=S)N(CC)CC,,,,,,,,,,,14.2 µM (active),34.8 µM (active),29.7 µM (active),,12.4 µM (active),10.5 µM (active),14.8 µM (active),30.4 µM (active),31.1 µM (active)
CC(C)C(=O)Nc1ccc([N+](=O)[O-])c(C(F)(F)F)c1,inactive,inactive,inactive,inactive,inactive,inactive,inactive,inactive,inactive,inactive,,,,,,,,,
FC(F)(F)C(F)(F)C(F)(F)C(F)(F)C(F)(F)C(F)(F)I,inactive,inactive,inactive,inactive,inactive,inactive,inactive,inactive,inactive,,,,,,,,,,
O=S1(=O)CCCO1,inactive,inactive,inactive,inactive,inactive,inactive,inactive,inactive,inactive,inactive,,,,,,,,,
OCCC(F)(F)C(F)(F)C(F)(F)C(F)(F)F,inactive,inactive,inactive,inactive,inactive,inactive,inactive,inactive,inactive,,,,,,,,,,
OC[C@H]1O[C@@](CO)(O[C@H]2O[C@H](CO)[C@@H](O)[C@H](O)[C@H]2O)[C@@H](O)[C@@H]1O,inactive,inactive,inactive,inactive,inactive,inactive,inactive,inactive,inactive,inactive,,,,,,,,,
CCCCOC(=O)c1ccccc1,inactive,inactive,inactive,inactive,inactive,inactive,inactive,inactive,inactive,inactive,,,,,,,,,
O=C1CN(N=Cc2ccc([N+](=O)[O-])o2)C(=O)N1,inactive,inactive,inactive,inactive,inactive,inactive,inactive,inactive,inactive,inactive,,,,,,,,,
O=S(=O)(O)CCC(F)(F)C(F)(F)C(F)(F)C(F)(F)C(F)(F)C(F)(F)F,inactive,inactive,inactive,inactive,inactive,inactive,inactive,inactive,inactive,,,,22.5 µM (active),,,,,,
FC(F)C(F)(F)COCC1CO1 (configuration not stated),inactive,inactive,inactive,inactive,inactive,inactive,inactive,inactive,inactive,,,,,,,,,,
FC(F)=C(F)C(F)(F)C(F)(F)C(F)(F)C(F)(F)C(F)(F)C(F)(F)F,inactive,inactive,inactive,inactive,inactive,inactive,inactive,inactive,inactive,,,,,,,,,,
CCCCCCCCCC,inactive,inactive,inactive,inactive,inactive,inactive,inactive,inactive,inactive,inactive,,,,,,,,,
C[Si](C)(C)C(F)(F)C(F)(F)C(F)(F)F,inactive,inactive,inactive,inactive,inactive,inactive,inactive,inactive,inactive,,,,,,,,,,
CCCCCCCCCCCCCCO,inactive,inactive,inactive,inactive,,,,,,inactive,,,34 µM (active),30.2 µM (active),,,,36.6 µM (active),30.7 µM (active)
CC[C@H](C)C(=O)O[C@H]1C[C@H](O)C=C2C=C[C@H](C)[C@H](CC[C@@H](O)C[C@@H](O)CC(=O)O)[C@H]21,inactive,inactive,inactive,inactive,inactive,inactive,inactive,inactive,inactive,inactive,,,,,,,,,
FC(F)(F)COC(OCC(F)(F)F)OCC(F)(F)F,inactive,inactive,inactive,inactive,inactive,inactive,inactive,inactive,inactive,,,,,,,,,,
O=c1[nH]cnc2c1ncn2[C@H]1CC[C@@H](CO)O1,inactive,inactive,inactive,inactive,inactive,inactive,inactive,inactive,inactive,inactive,,,,,,,,,
CC(C)CCCCCCOC(=O)C1CCCCC1C(=O)OCCCCCCC(C)C (configuration not stated),inactive,inactive,inactive,inactive,inactive,inactive,inactive,inactive,inactive,inactive,,,,,,,,,

# — PubChem BioAssay (EPA / NIEHS)
